# Compound activity deposited in PubChem by several laboratories.
# Compounds with a hit are over-represented: about 1.1% of the library has one in this group of screens.
# HTR5A inv ag: HTR5A inverse agonists in luminescence cell assay, primary screen, counter-screen for OPRM1-OPRD1 heterodimer inverse agonist project, full-deck HTS | AID 504634, 2011 | HTR5A cell line, inverse agonism | 0.083% of 340,000 active | inhibition, % at 9.3 µM | 5-hydroxytryptamine receptor 5A (Homo sapiens), P47898; in the data active = inhibition mostly above about 23%, no sharp cut-off; inactive = mostly below about 18%;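 note: 0% = cells with DMSO and 100% = no-cell wells with DMSO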
# Target sequence (P47898 whole entry, looked up): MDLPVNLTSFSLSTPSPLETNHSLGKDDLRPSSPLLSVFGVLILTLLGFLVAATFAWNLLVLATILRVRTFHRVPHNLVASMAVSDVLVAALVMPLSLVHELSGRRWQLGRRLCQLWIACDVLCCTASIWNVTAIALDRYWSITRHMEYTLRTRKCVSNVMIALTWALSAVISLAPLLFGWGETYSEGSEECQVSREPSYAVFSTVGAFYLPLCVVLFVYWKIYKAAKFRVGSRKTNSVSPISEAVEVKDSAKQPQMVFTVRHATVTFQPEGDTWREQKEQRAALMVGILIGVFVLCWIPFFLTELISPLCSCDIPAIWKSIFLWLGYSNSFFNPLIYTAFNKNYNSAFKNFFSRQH
# OPRM1-OPRD1 ag: agonists of OPRM1-OPRD1 heterodimerization, primary screen, cell-based, luminescence; 0.3% of 340,000 active; cells; Mu-type opioid receptor (Homo sapiens) + Delta-type opioid receptor (Homo sapiens), …; activation, % at 9.3 µM; in the data active = activation above about 18%;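 note: 0% = vehicle-treated cells and 100% = reference agonist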
# A1 inh: caspase 3/7 activation in MEF A1-2A-BIM cells, primary screen, A1 inhibitor project, cell-based, luminescence, HTS | Caspase-Glo 3/7 luminescence, 3 h; percent of clofoctol response, vehicle zero | caspase activation, % (test concentration not listed) | 0.066% of 330,000 active | AID 2462, 2010;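 active = over half of replicate activation scores above 10%, or exactly half above 10 with the replicate mean above 10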
# MOR-DOR inv ag: inverse agonists of MOR-DOR heterodimerization, primary screen, cell-based, luminescence; Mu-type opioid receptor (Homo sapiens) + Delta-type opioid receptor (Homo sapiens), …; cell-based MOR-DOR heterodimer luminescence, inverse agonism; 0.21% of 340,000 active; AID 504357, 2011; inhibition, % at 9.3 µM; in the data active = inhibition above about 22%, passing the limit was not always enough;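 note: 0% = cells with DMSO and 100% = wells without cells with DMSO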
# HTR5A ag: HTR5A agonists in luminescence cell assay, primary screen, counter-screen for OPRM1-OPRD1 heterodimer agonist project, full-deck HTS; 5-hydroxytryptamine receptor 5A (Homo sapiens), P47898; cell-based; activation, % at 9.3 µM; 0.61% of 340,000 active; AID 504692, 2011; in the data active = activation mostly above about 9.5%, no sharp cut-off; inactive = mostly below about 7.6%;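 note: 0% = cells with vehicle only and 100% = reference agonist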
# * hit, by the source's call; . = no result shown.
SMILES,HTR5A inv ag,OPRM1-OPRD1 ag,A1 inh,MOR-DOR inv ag,HTR5A ag
CC1=[N+](C)c2ccc3ccccc3c2C1(C)C,-37.0,9.5,-0.7,-68.9,13.1*
COc1cccc(NC(=O)CCC2CCN(Cc3nccs3)CC2)c1,2.0,-2.3,-0.8,11.7,-0.8
Cc1ccc(S(=O)(=O)N2CCOC2CNC(=O)C(=O)NCCc2ccc(S(N)(=O)=O)cc2)cc1 (centres undefined),-13.7,-0.1,-0.5,0.7,3.8
O=C(COc1ccccc1)Nc1ccc(CSc2ccccc2)cc1,1.1,9.6,-0.3,-56.2,11.7*
S=C(Nc1ccc(Cl)c(Cl)c1)NC1CCN(Cc2ccccc2)CC1,-23.1,23.2*,-0.3,-134.7,12.2*
CCCCn1c(CCC(=O)O)nc2cc(S(=O)(=O)N3CCCC3)ccc21,-29.6,-1.7,0.0,9.0,8.3*
CCN1CCN(C(CNC(=O)c2ccc3c(c2)OCO3)c2cccnc2)CC1 (centres undefined),-40.0,-2.9,1.0,17.0,1.9
Cc1cc(C)cc(NC(=O)C(=O)NCCc2c[nH]c3ccccc23)c1,-37.0,5.1,0.0,-28.1,14.0*
CCCCSc1nnc(CSc2ncccn2)n1C,-6.8,-0.6,0.1,3.0,2.4
CC(C)CN(Cc1cc(=O)oc2cc(-c3ccccc3)c(O)cc12)CC(C)C,9.8,20.1*,-0.7,-104.7,17.3*
COc1ccc(OC)c(-c2cc(C3CCN(c4cc(Cl)nc(N)n4)CC3)[nH]n2)c1,-5.0,0.6,-0.3,-2.8,10.4*
CCc1cccc(NC(=O)C2CCN(S(=O)(=O)c3ccc4c(c3)NC(=O)CO4)CC2)c1,4.7,-2.9,9.7*,14.8,0.0
Cc1ccccc1N(C)S(=O)(=O)c1nnc(NC(=O)c2ccco2)s1,3.1,-3.2,0.0,16.7,-0.2
Cc1ccc(C(C)C)c(OCC(O)CN(C)Cc2ccccc2)c1 (centres undefined),-44.4,5.6,-0.5,-25.1,11.8*
CC(C)NC(=O)NC(=O)COC(=O)c1c2c(nc3ccccc13)CCC2,-41.9,4.2,-1.0,-33.5,14.1*
COc1ccc(-c2nn(Cc3ccccc3)cc2C(=O)N2CCN(c3ncccn3)CC2)cc1OC,-30.3,-1.1,-0.5,4.6,12.3*
CCC1CCCCN1C(=O)CSc1nc(N)cc(N)n1 (centres undefined),15.1,-2.2,-0.2,10.9,-2.0
CC1CCCCC1NC(=O)/C(C#N)=C/c1ccc2c(c1)OCCO2 (centres undefined),.,.,0.2,.,.
COc1ccc(-c2csc(NC(=O)C3=NN(c4ccccc4)C(=O)CC3)n2)cc1,-26.7,-1.4,-0.2,7.3,10.3*
CC(=O)N(/N=C1/C(=O)Nc2ccccc21)c1ccccc1,-0.6,2.2,-0.4,-12.2,0.1
C=CC[C@@H](CC(=O)NCCO)C(=O)N[C@H](C)COC(=O)[C@@H](CC=C)Cc1ccc(F)cc1,-16.2,-1.7,0.7,9.9,-1.3
Cc1ccc(C(C)C)c(OCCCN(C)Cc2ccccc2)c1,-18.5,9.8,0.1,-55.8,5.4
CCOc1ccc2noc3c2c1C(=O)c1ccccc1-3,9.2,10.6,-0.2,-62.6,-5.0
Cc1ccc(OCCCCN2CCCC(C)C2)c([N+](=O)[O-])c1 (centres undefined),36.4,-0.9,-0.3,4.2,1.0
O=C1OCCN1C(=O)[C@H]1[C@H](c2ccc(Cl)cc2)C(c2ccccc2)=NN1c1ccccc1,-20.5,3.3,.,-16.3,5.5*
SMILES,HTR5A inv ag,OPRM1-OPRD1 ag,A1 inh,MOR-DOR inv ag,HTR5A ag
O=C1CC(c2cccc(Cl)c2)Cc2nc(N3CCOCC3)ncc21 (centres undefined),13.2,-0.4,-0.2,1.8,12.9*
COC(C/C=C/[C@H](O)[C@H](C)OCc1ccccc1)OC,3.2,-3.6,0.3,20.0,-1.3
Cn1nc(C(=O)NNC(=O)c2ccc(Cl)c(S(N)(=O)=O)c2)c2ccccc2c1=O,-0.3,-1.1,-0.3,5.6,0.1
CCCCN(CC)C(=O)c1cc2c(=O)[nH]c3ccc(C)cc3c2s1,-4.3,2.4,-1.4,-10.5,1.2
Cc1c(CCOC(=O)c2cc([N+](=O)[O-])cc([N+](=O)[O-])c2)sc[n+]1CC(=O)c1ccccc1,-17.7,4.9,-0.6,-25.2,6.2
COc1ccc(NC(=O)c2cc(-c3cc(C)cc(C)c3O)n[nH]2)cc1Cl,-34.3,8.3,0.9,-42.1,11.2*
O=[N+]([O-])c1cccc(-c2noc3c2-c2nc(Cc4cccc5ccccc45)sc2CC3)c1,24.4,-1.5,0.2,8.3,0.8
O=C1C=C(c2ccc3[nH]ccc3c2)CCC1,-29.2,-1.4,-0.7,7.9,10.9
O=C(O)CC1(CC(=O)Nc2ccc(C(F)(F)F)cc2)CCCC1,-35.7,-1.1,-0.2,5.1,9.5*
O=S(=O)(Nc1cc(S(=O)(=O)N2CCOCC2)ccc1O)c1ccc2c(c1)OCCCO2,2.3,1.6,-0.6,-7.0,-0.9
O=C1c2cccc3cccc(c23)C(=O)C1(O)O,14.6,-9.1,-0.2,46.3*,-3.6
Cc1cc(=O)oc2c1c(C)nn2-c1nn[nH]n1,-4.4,-2.0,0.2,12.6,2.4
Cc1cc(N2CCN(C)CC2)nc2ccc(NC(=S)N3CCCCC3)cc12,13.4,-3.1,.,16.7,-4.7
CC(=O)C1(C)C(=O)N(c2ccc(C)cc2)C(=O)N1c1ccc(C)cc1 (centres undefined),-7.5,-3.7,.,16.0,1.9
CC(C)(C)NC(=O)COC(=O)c1c2c(nc3ccccc13)CCC2,-21.5,-1.6,0.1,8.6,7.6
CCc1ccc(NC(=O)C2CCN(S(=O)(=O)c3ccc4c(c3)NC(=O)CO4)CC2)cc1,-36.1,-1.0,.,4.9,-2.0
Cc1cccc(OC(C)C(=O)Nc2ccc(N3CCCCC3)cc2)c1 (centres undefined),-7.1,3.9,-0.2,-20.8,2.4
Cc1noc(C)c1COc1ccc(C(=O)OC(C)C(=O)Nc2ccc(N3CCOCC3)cc2)cc1 (centres undefined),-13.0,-3.1,5.8*,15.4,-2.5
Cc1cccc2sc(NNC(=O)c3ccc(S(=O)(=O)N4CC(C)CC(C)C4)cc3)nc12 (centres undefined),-43.0,22.6*,-0.1,-132.7,15.2*
Cc1ccc(NC(=O)c2ccc(CNS(=O)(=O)c3cccc(C(F)(F)F)c3)cc2)cc1,3.2,0.4,-0.1,-1.6,-2.0
CCOC(=O)c1ccc(-c2ccc(/C=N/NC(=O)CN(c3cccc(C)c3)S(C)(=O)=O)o2)cc1,5.3,-0.3,17.4*,1.4,1.4
CCOc1ccc(/C=N/Nc2ccccc2)cc1,9.1,-1.5,0.0,6.6,-2.5
COc1ccc(-c2ccc3c(c2)S(=O)(=O)c2cccc(C(=O)NCc4cccc(OC(F)(F)F)c4)c2C3=O)cc1OC,4.2,-2.8,38.7*,13.1,0.4
Cc1cc(NC(=S)N(Cc2ccc(Br)cc2)Cc2ccc(C(=O)O)cc2)ccc1Cl,-33.7,-2.5,-0.8,11.4,12.3*
